# Experimental data taken from the supplement of paper PMC12636033.
# ± gives the standard deviation of the averaged measurements. Over roughly 33,000 sequences, “E-score (rank enrichment, -0.5 to 0.5)” has its median near -0.0075; the highest 2% begin near 0.23. What follows is part of a selection rich in the highest values, with near analogues and random picks from the rest.
# Test system: WT Max(13-93) synthetic (M65Nle)
# Assay: PBM 8-mer E-score (E-score (rank enrichment, -0.5 to 0.5)); higher = stronger preferential binding
# Experimental: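 Protein binding microarray (universal PBM chip covering all 10-mers in fixed probe flanks) with chemically synthesized human Max(13-93) bHLH-LZ analogs (not full-length Max) bearing noncanonical residues (hArg, Tha, Aib, Nle at 65) and aromatic Cys staples. Read-out per 8-mer (and its reverse complement): E-score (rank-based enrichment, -0.5 to 0.5) and Z-score of median probe intensity.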
row,Sequence,PBM 8-mer E-score
1,CCCGCCCC,0.285 ± 0.14
2,AGAAACTC,-0.0484 ± 0.078
3,CTTGCTCC,-0.0612 ± 0.0067
4,ACCATGAT,0.136 ± 0.019
5,CTTTTCTA,0.0691 ± 0.035
6,AACGCAGT,-0.173 ± 0.062
7,TATGGTAA,0.104 ± 0.1
8,GATAACTA,0.235 ± 0.061
9,ATAACGTA,0.203 ± 0.091
10,ATTCCGGC,-0.2339 ± 0.0017
11,GCGTGGAA,0.179 ± 0.049
12,ATGGTGCA,0.264 ± 0.074
13,CAACCGGC,-0.263 ± 0.061
14,AAGCTGGC,-0.176 ± 0.06
15,GTGAAACA,0.0563 ± 0.012
16,GAAGACAA,-0.00129 ± 0.039
17,CTATTACC,-0.0563 ± 0.029
18,ATATATAG,0.182 ± 0.041
19,TCGCTGAA,-0.0377 ± 0.086
20,AAATCGCT,-0.0979 ± 0.047
21,ATATATCA,0.19 ± 0.073
22,ACGTGGCC,0.247 ± 0.0096
23,AAATATAA,0.24 ± 0.048
24,AATACCAT,0.239 ± 0.0086
25,AAAATTCG,0.181 ± 0.015

row,Sequence,PBM 8-mer E-score
1,CAAATCGA,-0.0111 ± 0.037
2,GCGTCTCA,-0.13 ± 0.025
3,ATCATGAT,0.312 ± 0.0072
4,ATCATGAA,0.0859 ± 0.037
5,CCGTGTCA,0.0378 ± 0.022
6,CGTTTTCA,0.106 ± 0.036
7,CTATCATA,0.1619 ± 0.00089
8,ATATAGTG,0.2556 ± 0.0011
9,AATATATT,0.197 ± 0.047
10,ATATATAT,0.0942 ± 0.12
11,AGTAGACC,-0.143 ± 0.07
12,ATGATGCC,-0.00394 ± 0.018
13,TATATAGA,0.104 ± 0.084
14,CCGTGCAA,-0.0752 ± 0.025
15,ATTGATTA,0.0358 ± 0.11
16,CGTGCCCA,-0.00988 ± 0.079
17,AAGCTCAT,-0.131 ± 0.098
18,TATGTCAA,0.287 ± 0.054
19,AGATCTAG,-0.118 ± 0.06
20,GGCACATA,-0.00374 ± 0.019
21,ATACACGA,0.194 ± 0.032
22,GTCGCCGA,-0.0844 ± 0.015
23,TGCCAGAA,-0.0686 ± 0.042
24,CTTCGCTC,-0.143 ± 0.067
25,CCATAACA,0.236 ± 0.036

row,Sequence,PBM 8-mer E-score
1,CTAGACGC,-0.0678 ± 0.01
2,AGTATTTA,0.186 ± 0.058
3,AATGCGCC,-0.0607 ± 0.1
4,TATACACA,0.0996 ± 0.085
5,AATTCCCC,0.0165 ± 0.05
6,AGAAAAGC,0.121 ± 0.075
7,ATCACGAA,0.0216 ± 0.013
8,CAACAACA,0.237 ± 0.027
9,CGCGGTTA,-0.0113 ± 0.021
10,TCAGTACA,-0.0447 ± 0.075
11,ACCCCCCG,-0.2 ± 0.1
12,CAGCGTGC,0.191 ± 0.014
13,ACTACAAG,-0.03 ± 0.032
14,GACGCGGC,-0.164 ± 0.043
15,GTGAACAA,0.114 ± 0.0024
16,CCGTGGCG,-0.147 ± 0.07
17,CATACAAC,0.162 ± 0.012
18,CGCGGGGA,-0.172 ± 0.12
19,GGTGGTAA,0.11 ± 0.1
20,ACCGTGTC,-0.0348 ± 0.1
21,GTAAGTTA,0.0737 ± 0.022
22,AAGCTGGA,-0.0702 ± 0.12
23,TCAACTCA,-0.088 ± 0.024
24,ATTTCGCG,0.16 ± 0.065
25,ACGCCCTC,0.0691 ± 0.11

row,Sequence,PBM 8-mer E-score
1,ATTTTCAC,-0.017 ± 0.0034
2,AGTTTCCC,-0.0461 ± 0.026
3,TGTTTAAA,0.252 ± 0.09
4,GACTGACA,-0.0306 ± 0.026
5,TTATTGAA,0.254 ± 0.0091
6,CGATATAG,-0.0681 ± 0.07
7,TATATACA,0.0403 ± 0.021
8,CGAGGAAA,0.0336 ± 0.072
9,AATGCTAG,-0.0447 ± 0.064
10,ACAATCTG,0.065 ± 0.027
11,TATTAATA,0.19 ± 0.021
12,CGATAAAA,0.0372 ± 0.13
13,ATACAAAA,0.265 ± 0.02
14,GCATGTAA,0.239 ± 0.0044
15,CCGTGGGA,-0.15 ± 0.023
16,GGAGTTCA,0.024 ± 0.016
17,CGGCCAGA,-0.212 ± 0.006
18,GTCATCAA,0.0407 ± 0.073
19,CCGACCGC,-0.0589 ± 0.088
20,TACGGTCA,-0.0681 ± 0.052
21,GAAGAACA,0.209 ± 0.057
22,ACTAATAA,0.182 ± 0.058
23,AATGCCGC,-0.0772 ± 0.0051
24,ATGTTTTA,0.102 ± 0.043
25,ATATAAGA,0.257 ± 0.1

row,Sequence,PBM 8-mer E-score
1,GACCATGA,-0.0818 ± 0.059
2,CATGTTGG,0.156 ± 0.063
3,GAAAAGGC,0.253 ± 0.15
4,TGAGATCA,-0.0342 ± 0.1
5,TGTGGAAA,0.249 ± 0.072
6,GGTGTGCA,-0.0425 ± 0.051
7,CCGTGACG,-0.0153 ± 0.0018
8,ATGTTATA,0.235 ± 0.069
9,ATGTGTCA,0.175 ± 0.069
10,AGACAACG,0.246 ± 0.068
11,GCATGCAA,0.257 ± 0.029
12,GAAAGTAA,0.267 ± 0.032
13,ATAACATA,0.266 ± 0.023
14,ACCACGTA,0.0522 ± 0.0021
15,GCCTCGAA,-0.199 ± 0.015
16,GACCATGC,0.27 ± 0.043
17,ACAGCATC,0.0804 ± 0.099
18,ACGTGGAC,0.331 ± 0.0084
19,GTGGGGAA,0.205 ± 0.11
20,TGATATAA,0.155 ± 0.021
21,TACGTAAA,0.233 ± 0.068
22,AACGTGAT,0.268 ± 0.014
23,GCGGCCGA,-0.21 ± 0.09
24,AGGACGGG,-0.111 ± 0.0023
25,GAGCTTGA,-0.165 ± 0.014

row,Sequence,PBM 8-mer E-score
1,CATATAAA,0.295 ± 0.098
2,CTATGTGA,0.0181 ± 0.018
3,CTGAAGGA,-0.0478 ± 0.038
4,TGCTACCA,0.081 ± 0.0046
5,GTGGTTTA,0.179 ± 0.053
6,ACGTGGTC,0.312 ± 0.022
7,TGACGCCA,-0.0607 ± 0.033
8,AACCGCAT,-0.102 ± 0.13
9,AATATATG,0.251 ± 0.011
10,GGATGATA,-0.00911 ± 0.064
11,AAGCGCGC,0.0137 ± 0.0014
12,GATCCAGC,-0.241 ± 0.017
13,ATATCGGG,0.19 ± 0.03
14,CATAATTC,-0.0543 ± 0.0058
15,CACATAAA,0.106 ± 0.099
16,GTGCCTCA,-0.133 ± 0.12
17,AAACAAAG,0.114 ± 0.032
18,AATCCGAT,-0.0748 ± 0.11
19,GATCATAA,0.156 ± 0.094
20,CTGCATAA,0.0963 ± 0.024
21,GGGGACAC,-0.27 ± 0.018
22,ATCGGTTG,-0.0382 ± 0.099
23,ACACGCGA,0.157 ± 0.042
24,GACAACCC,0.0334 ± 0.15
25,ACACGACT,0.123 ± 0.049

row,Sequence,PBM 8-mer E-score
1,GCTGCGAC,-0.219 ± 0.069
2,GTACATAA,0.236 ± 0.0032
3,GAATGTAA,0.163 ± 0.13
4,AATGATAC,0.2224 ± 0.00047
5,CTATGTTA,0.16 ± 0.052
6,TCATACGA,0.115 ± 0.021
7,ATGAATGG,0.311 ± 0.023
8,CGAGATGA,-0.159 ± 0.091
9,GATCAACA,-0.0789 ± 0.16
10,ACGCATTC,-0.0561 ± 0.13
11,AATGCAAT,0.237 ± 0.029
12,AAACGTTC,0.138 ± 0.043
13,GCCCTGAC,0.0594 ± 0.023
14,ACACGTGA,0.4747 ± 0.0033
15,GAAACATC,0.0695 ± 0.12
16,GATGCACA,-0.00554 ± 0.026
17,ATATTTTA,0.271 ± 0.033
18,ATGTAAAA,0.268 ± 0.011
19,GATTAGAA,0.131 ± 0.017
20,ATATTATC,0.138 ± 0.011
21,GGACATTA,0.0724 ± 0.14
22,ACATGGAG,0.198 ± 0.015
